# This is part of a sample that, as a whole, favours compounds with a hit. Of some 83,000 tested, about 20% had one in any assay.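 Treatment: one concentration, 48 hours, 96-well format. Scoring: percent growth, with anything below 10 considered active.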 Unmarked numbers belong to inactive results. The source made the active and inactive calls.
# Key:
# Experiment in all cases: NCI-60 one-dose screen, 48 h (100 = growth as untreated, 0 = no growth, -100 = all killed)
# NCI-H23 lung = settings: 10 µM unless noted
# NCI-H226 lung = settings: 10 µM unless noted
# NCI-H322M lung = settings: 10 µM unless noted
# HOP-62 NSCLC = settings: 10 µM unless noted
# NCI-H460 lung = settings: 10 µM unless noted
# HOP-92 NSCLC = settings: 10 µM unless noted
# NCI-H522 lung = settings: 10 µM unless noted
# 786-0 renal = settings: 10 µM unless noted
# COLO 205 colon = settings: 10 µM unless noted
# DU-145 prostate = settings: 10 µM unless noted
# K-562 leukemia = settings: 10 µM unless noted
# MALME-3M melanoma = settings: 10 µM unless noted
# MDA-MB-231 breast = settings: 10 µM unless noted
# RXF 393 renal = settings: 10 µM unless noted
# SF-268 CNS = settings: 10 µM unless noted
# SF-295 CNS = settings: 10 µM unless noted
# SF-539 CNS = settings: 10 µM unless noted
# M14 melanoma = settings: 10 µM unless noted
# UACC-257 melanoma = settings: 10 µM
# A549/ATCC NSCLC = settings: 10 µM unless noted
SMILES,growth (NCI-H23 lung),growth (NCI-H226 lung),growth (NCI-H322M lung),growth (HOP-62 NSCLC),growth (NCI-H460 lung),growth (HOP-92 NSCLC),growth (NCI-H522 lung),growth (786-0 renal),growth (COLO 205 colon),growth (DU-145 prostate),growth (K-562 leukemia),growth (MALME-3M melanoma),growth (MDA-MB-231 breast),growth (RXF 393 renal),growth (SF-268 CNS),growth (SF-295 CNS),growth (SF-539 CNS),growth (M14 melanoma),growth (UACC-257 melanoma),growth (A549/ATCC NSCLC)
C=C1C(=O)O[C@H]2[C@H]1CC/C(COC(=O)NCCc1cccc(OC)c1)=C\CC[C@@]1(C)O[C@@H]21,75.1%,41.3%,91.7%,66.6%,74.5%,44%,-30.8% (active),5.24% (active),-35.3% (active),16.5%,11.5%,85.3%,29.4%,-2.81% (active),55.4%,89.2%,38.9%,29.9%,,
COc1ccc(-n2c(C)cc(-c3ccccc3)c2C)cc1,33.9%,57.3%,93.5%,82.4%,46.8%,24.6%,29.5%,35%,39.4%,73.9%,15.6%,36.9%,6.48% (active),10.1%,75.5%,34.1%,62%,15.9%,40.3%,
Cc1cc(Nc2nc(-c3ccc(F)cc3)nc3ccccc23)n[nH]1,57.3%,58.6%,65.5%,78.6%,35.6%,30.5%,27.7%,56.9%,40.3%,77.1%,36.6%,57%,78.7%,,63.3%,64.4%,66.6%,53.5%,47.2%,
Nc1c(C(=O)Nc2cccc(Cl)c2Cl)sc2nc3c(cc12)C(=O)CCC3,76.1%,87%,76.7%,95.3%,20%,91.5%,12.5%,92.4%,25.8%,96.2%,42.1%,68.6%,71.8%,,103%,35.8%,105%,80.8%,76.9%,
CCSc1nnc(NC(=O)Cc2ccc(Cl)cc2)s1,99.1%,104%,112%,102%,123%,89.4%,107%,100%,108%,105%,89.4%,105%,114%,20.6%,110%,98.3%,97.4%,107%,,
COc1cc2c(cc1OC)C1(C)N(CC2)C(=O)OC1(C)C (configuration not stated),110%,92.8%,101%,111%,101%,101%,100%,102%,120%,112%,-78.1% (active),122%,115%,99%,103%,103%,106%,101%,95.6%,
Nc1c(C(=O)Nc2cccc([N+](=O)[O-])c2)sc2nc3c(cc12)C(O)CCC3 (configuration not stated),67.6%,80.8%,78.2%,55.1%,28.2%,72.1%,28.3%,68.7%,40.8%,71.4%,17.6%,65.8%,65.5%,,60.5%,57.4%,37%,35.3%,66.8%,
O=C(O)c1cn(C2CC2)c2cc(N3CCN(S(=O)(=O)c4ccc(Cl)c(Cl)c4)CC3)c(F)cc2c1=O,1.76% (active),41.4%,21.3%,15.2%,5.77% (active),12.2%,-21.4% (active),27.8%,-68.4% (active),17.2%,16.9%,-1.09% (active),36.6%,29.1%,19.6%,-7.27% (active),11.4%,18.5%,8.87% (active),
COc1ccc(/C=N/NC(=O)Cn2c(Cc3cccc4ccccc34)nc3ccccc32)cc1,90.3%,92.7%,84.5%,89.3%,106%,101%,77.7%,102%,106%,105%,89.4%,92.4%,91.2%,109%,95.6%,88.9%,90.7%,105%,99.4%,
COc1ccc(/C=C/c2nc(N3CCOCC3)c3cc(F)c(F)cc3n2)cc1OC,34.8%,33.2%,70.2%,86.8%,36.4%,33.7%,26%,45.4%,15.6%,53.5%,16.4%,42.3%,55.4%,48.6%,53.5%,19.3%,56.8%,28%,20.5%,
CCC(=O)Oc1cc(/C=C/C(=O)O[C@H]2C[C@H]3CN4CCc5c([nH]c6cc(OC)ccc56)[C@@H]4C[C@@H]3[C@@H](C(=O)OC)[C@@H]2OC)ccc1OC,86.7%,67%,122%,89%,93.5%,-1.22% (active),84%,70.3%,69.5%,82.9%,39.7%,,49.7%,57.9%,74.8%,106%,84.6%,82.5%,74.9%,
COc1ccc(/C(=N/O)c2cc(OC)c(OC)c(OC)c2)c(OC)c1N,51.9%,80.7%,48.4%,33.7%,14.5%,53.2%,0.281% (active),30.6%,20.2%,39%,14.7%,53.1%,55.3%,23.2%,49.1%,6.4% (active),3.96% (active),21%,,
CC(Br)C(O)c1cc2c(cc1Br)OCO2 (configuration not stated),100%,106%,111%,102%,112%,104%,99.9%,100%,120%,109%,101%,109%,111%,104%,104%,110%,105%,96%,,
CC(C)CCN(CCCNc1c2c(nc3ccccc13)CCCC2)CCC(C)C,84.1%,,81.7%,102%,91%,42.4%,103%,77.6%,61.7%,86.3%,31.4%,84.9%,24.5%,81.9%,89.4%,80.1%,88.2%,35.9%,94.5%,94.1%
N#Cc1ccc(NC(=O)c2ccc3cccnc3c2O)cc1,43.7%,45.2%,27.7%,14.6%,4.71% (active),71.4%,18.6%,10.2%,11.2%,29.4%,30.7%,42.1%,44.4%,49.4%,21.6%,38.5%,17.1%,6.01% (active),13.5%,

# From PubChem BioAssay (NCI)
